According to PubChem BioAssay (EPA / NIEHS):
Calls of active or inactive are those of the source. The calls were made as follows: active = hit-call score of the fitted dose curve at least 0.9, where 1 is the maximum; inactive = score below 0.9.

assay: ATG_EGR_CIS: Attagene CIS-FACTORIAL HepG2 Assay for human Early Growth Response 1 (EGR1) (AID 2282938); details: HepG2 Attagene CIS-FACTORIAL EGR reporter mRNA; actives raise or lower the signal
Description: ATG_CIS is a cell-based, multiplexed-readout assay that uses HepG2, a human liver cell line, with measurements taken at 24 hours after chemical dosing in a 24-well plate.ATG_EGR_CIS is one of 52 assay component(s) measured or calculated from the ATG_CIS assay. It is designed to make measurements of mRNA induction, a form of inducible reporter, as detected with fluorescence intensity signals by Reverse transcription polymerase chain reaction (RT-PCR) and Capillary electrophoresis technology.Data from the assay component ATG_EGR_CIS was analyzed into 1 assay endpoint. This assay endpoint, ATG_EGR_CIS, was analyzed with bidirectional fitting relative to DMSO as the negative control and baseline of activity. Using a type of inducible reporter, measures of mRNA for gain or loss-of-signal activity can be used to understand the reporter gene at the transcription factor-level as they relate to the gene EGR1. Furthermore, this assay endpoint can be referred to as a primary readout, because this assay has produced multiple assay endpoints where this one serves a reporter gene function. To generalize the intended target to other relatable targets, this assay endpoint is annotated to the dna binding intended target family, where the subfamily is zinc finger.
Human liver HepG2 cells are transiently transfected with multiple reporter transcription units (MRTUs) in 6-well plates using FuGene 6 reagent (Roche; 3 ml FuGene/1 mg DNA). The MRTU constructs are regulated by a cis-regulating element (promoter). […] A major difference between the CIS and TRANS system is that in CIS activities of endogenous TFs are measured, whereas the TRANS assay evaluates changes in activities of exogenous, chimeric NR-Gal4 proteins. […] At the end of 24 hour incubation, total RNA was isolated using TriZol reagent (Invitrogen). The isolated RNA is then reverse-transcribed using oligo(dT) primer and Mo-MLV reverse transcriptase (Invitrogen) with DNAse I (Ambion) treatment for 30 min. The one-tenth of the produced cDNA was amplified by PCR using Taq DNA polymerase (Invitrogen) and two reporter sequence-specific primers. The PCR products were fluorescently labeled by primer extension with 6-arboxyfluorescein (6-FAM) 5'-labeled reporter sequence-specific primer (2 min at 95 C, 20 s at 68 C and 10 min at 72 C) and these products were digested with 5U of HpaI (New England Biolabs) for 2h at 37 C. The fragments were purified using Qiaquick PCR columns (Qiagen), analyzed on an ABI 3130xL genetic analyzer (Applied Biosystems) with peak positions identified by using a set of X-rhodamine (ROX)-labeled MapMarker1000 molecular weight standards (BioVentures). The raw capillary electrophoresis data was processed using Attagraph software (Attagene).

Structure (SMILES)	outcome	AC50
CC(CC(C)C)=NO	inactive	–
CC/C=C\C/C=C\C/C=C\CCCCCCCC(=O)OC	inactive	–
CCC(C)C(=O)OCCc1ccccc1 (stereo not given)	inactive	–
CC(C)=CCCC(C)=CC#N	inactive	–
C=CC(=O)OCCCCCCOC(=O)C=C	–	66.6 µM (active)
O=C1CCCCCCCCCCC1	inactive	–
CC(C)C(=O)OCCOc1ccccc1	inactive	–
CC(=O)c1ccc(S(=O)(=O)NC(=O)NC2CCCCC2)cc1	inactive	–
Cn1cccc1	inactive	–
CCc1cccc(C)c1N(C(=O)CS(=O)(=O)O)C(C)COC (stereo not given)	inactive	–
CC(C)=CCl	inactive	–
Cc1ccccc1CCO	inactive	–
CCC(C)(O)CCCC(C)C (stereo not given)	inactive	–
N=C1C=CC(=C(c2ccc(N)cc2)c2ccc(N)cc2)C=C1	inactive	–
COc1ccc(-c2coc3cc(O)cc(O)c3c2=O)cc1	inactive	–
C=C1C[C@H]2[C@@H]3C=C(C)C4=CC(=O)CC[C@]4(C)[C@H]3CC[C@]2(C)[C@@]1(OC(C)=O)C(C)=O	–	52.3 µM (active)
c1ccc2sc(SSN3CCOCC3)nc2c1	–	100 µM (active)
CC(C)COC(=O)CC(C(=O)OCC(C)C)S(=O)(=O)O (stereo not given)	inactive	–
C=Cc1cccc(C)c1	inactive	–
CCCCCCCCCCCCCCCCCCOS(=O)(=O)O	inactive	–

Structure (SMILES)	outcome	AC50
CCCC(C)C(=O)OCC (stereo not given)	inactive	–
O=C(O)CCC(=O)O	inactive	–
CC(C)CC(=O)OCc1ccccc1	inactive	–
CC(=O)OC1CCCCC1C(C)(C)C (stereo not given)	inactive	–
CC1C(C)(C)C2=C(C(=O)CCC2)C1(C)C (stereo not given)	inactive	–
CCCCCCCCCCCCCc1ccccc1	inactive	–
CCCCCCCCCCCCCC(=O)OC(C)C	inactive	–
O=C1CCCN1C1CCCCC1	inactive	–
COC(=O)CC(C)CCC=C(C)C (stereo not given)	inactive	–
CCCCCC1=CCCC1=O	inactive	–
COc1ccc(C(=O)/C(Br)=C\C(=O)O)cc1	–	68 µM (active)
COC(=O)C=Cc1ccccc1	inactive	–
CC1(C)CC(O)CC(C)(C)N1[O]	inactive	–
CCC[Si](OC)(OC)OC	inactive	–
Clc1cccnc1	inactive	–
CCOc1ccc(NC(N)=O)cc1	inactive	–
c1ccc2cnccc2c1	inactive	–
CC(=O)OC(C)c1ccccc1 (stereo not given)	inactive	–
Cc1cc(=O)[nH]c(=O)[nH]1	inactive	–
O=c1c(O)c(-c2ccc(O)cc2O)oc2cc(O)cc(O)c12	inactive	–
